We go through 37 compounds from paper PMC5540273 (PLoS ONE, 2017).

The structures appear in SMILES notation.
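Further: KINOMEscan kinase panel screen.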

The test system of one experiment is T1, MEK1.
T1 construct: gene MAP2K1
Conditions: concentration: 1 μM,replicates: in singlicate; n = 1.
For `CSc1nccc(-c2c(-c3ccc(F)cc3)ncn2CCCN2CCOCC2)n1.Cl` [SB-217146], the “%Inh” value is recorded as 30%.

Take `NC(=O)c1ccc(-c2cc3ncnc(SCC(=O)O)c3s2)cc1`: the “%Inh” value was 0%.

`COc1cccc(C2=C(Nc3cccc(Cl)c3)C(=O)NC2=O)c1` [SB-341556]: the “%Inh” value was determined as 0%.

For the compound `Cn1ccc2ncnc(Oc3ccc(NC(=O)Nc4ccnc(C(F)(F)F)c4)c(Cl)c3)c21`, the “%Inh” value is reported as 4%.

On to `Cc1n[nH]c2cc(Nc3ccnc(Nc4cccc(CN5CCOCC5)c4)n3)ccc12` [GW682569], for which the “%Inh” value stood at 14%.

`COC(=O)c1cccc(NC(=O)NC2CCN(c3ccnc(NCc4ccc(F)cc4)n3)CC2)c1` [GSK1379860]: the “%Inh” value is listed as 0%.

With `CS(=O)c1ccc(-c2coc3ccc(-c4n[nH]c(=O)o4)cc23)cc1` (centres unmarked), the “%Inh” value is recorded as 17%.

Turning to `Cc1cccc2c(-c3ccncc3)c(-c3ccc(F)cc3)nn12.Cl` [GW461487], the “%Inh” value is recorded as 39%.

In the case of `FC(F)(F)c1cc(Br)cc(Nc2nccc(-c3cnn4ncccc34)n2)c1` [GW810578], the “%Inh” value is reported as 3%.

Regarding `O=C1NCCc2[nH]c(-c3ccncc3)cc21`, the “%Inh” value turned out to be 8%.

Turning to `C[C@@H](Oc1cc(-n2cnc3cc(-c4ccncc4)ccc32)sc1C(N)=O)c1ccccc1Cl` [GSK479719], the “%Inh” value is recorded as 0%.

As to `NC(=O)Nc1sc(-c2ccc(F)cc2)cc1C(N)=O` [GW789449], the “%Inh” value was found to be 30%.

Consider `O=C(Nc1ccc(Oc2ccc3nc(NC(=O)C4CC4)cn3n2)c(F)c1)c1cccn(-c2ccccc2)c1=O`, for which the “%Inh” value amounted to 0%.

Take `Cc1ccc(CC(=O)N2CCc3cc(-c4cn(C)c5ncnc(N)c45)ccc32)cc1` [GSK2634758]: the “%Inh” value worked out at 0%.

Consider `Cl.Nc1n[nH]c2cc(-c3ccccn3)ccc12` [GSK2189892], for which the “%Inh” value was 2%.

With `Cn1ccc2ncnc(Oc3ccc(NC(=O)Nc4cnn(C(C)(C)C)c4)c(Cl)c3)c21`, the “%Inh” value came to 0%.

On to `Cn1ccc2ncnc(Oc3ccc(NC(=O)Nc4cncc(C(F)(F)F)c4)c(Cl)c3)c21`, for which the “%Inh” value stood at 0%.

Consider `CCN1CCN(CCCC(=O)Nc2n[nH]c3nc(-c4ccc(O)cc4)c(Br)cc23)CC1` [SB-731579], for which the “%Inh” value came out at 0%.

In the case of `CC(C)c1nc(-c2cccc(NS(=O)(=O)c3ccccc3)c2)c(-c2ccnc(Nc3ccc4c(c3)CN(C)CC4)n2)s1` [GSK1649598], the “%Inh” value is given as 52%.

On to `C[C@@H]1CNc2c(sc3ccc4nc(-c5ccncc5)ccc4c23)C(=O)N1`, for which the “%Inh” value turned out to be 0%.

As to `COc1cccc(OC)c1C(=O)Nc1cccc(-c2nn3ccccc3c2-c2ccnc(Nc3cccc(F)c3)n2)c1` [GSK361065], the “%Inh” value was found to be 28%.

With `Cc1cccc(-c2nc(Nc3ccncc3)c3sccc3n2)n1` [GW869641], the “%Inh” value is recorded as 25%.

In the case of `c1ccc(Oc2ccc(Nc3ccnc4ccc(-c5ccccn5)cc34)cc2)cc1` [GW407034], the “%Inh” value is listed as 85%.

Take `C[C@@H](Oc1cc(-n2cnc3cc(-c4cnn(C)c4)ccc32)sc1C(N)=O)c1ccccc1Cl` [GSK580432]: the “%Inh” value was 0%.

In the case of `CS(=O)(=O)c1cccc(CNc2nc(Nc3ccc4c(c3)[C@@H]3C[C@@H]4CNC3=O)ncc2C(F)(F)F)c1`, the “%Inh” value is 39%.

On to `COc1cccc(CNC(=O)NC2CCN(c3ccnc(Nc4cc(OC)c(OC)c(OC)c4)n3)C2)c1` (centres unmarked) [GSK1379765], for which the “%Inh” value was determined as 17%.

With `Cc1nnc(-c2ccc3occ(-c4ccc(S(C)=O)cc4)c3n2)o1` (centres unmarked), the “%Inh” value came to 0%.

On to `COc1cc2ncn(-c3cc(OCC4CCCCC4)c(C(N)=O)s3)c2cc1OC` [GSK204559], for which the “%Inh” value worked out at 0%.

With `CC(=O)Nc1nc2cnc(Nc3cc(NC(=O)c4cccc(CC(C)(C)C#N)c4)ccc3C)nc2s1`, the “%Inh” value came out at 6%.

Turning to `CN(c1ccc2c(c1)nc(NCc1ccc(F)cc1)n2C)c1ccnc(Nc2ccc(CS(C)(=O)=O)cc2)n1.Cl` [GW813244], the “%Inh” value was found to be 14%.

Turning to `Cc1ccc(C(=O)Nc2ccc(Oc3ccc4nc(NC(=O)C5CC5)cn4c3)c(F)c2)c(=O)n1-c1ccccc1`, the “%Inh” value stood at 0%.

Consider `COc1cc2c(Nc3ccc(NC(=O)c4ccccc4)cc3)ncnc2cc1OCCCN1CCOCC1` [GSK301329], for which the “%Inh” value is on record as 86%.

Regarding `N#Cc1cccc(C(=O)NC2CCN(c3ccnc(Nc4ccc(F)cc4)n3)C2)c1` (centres unmarked) [GSK1379708], the “%Inh” value is on record as 0%.

As to `O=C(NOCC1CC1)c1cc(Br)c(F)c(F)c1Nc1ccc(I)cc1Cl`, the “%Inh” value worked out at 31%.

Consider `COc1cc2nccc(Nc3ccc(Oc4ccccc4)cc3)c2cc1OC.Cl` [GI261656], for which the “%Inh” value was 96.9%.

Take `O=C(Nc1cccc(C(F)(F)F)c1)c1cccc(Oc2ccc3nccn3n2)c1`: the “%Inh” value was found to be 0%.

`CN(c1ccccc1CNc1nc(Nc2ccc3c(c2)CC(=O)N3)ncc1C(F)(F)F)S(C)(=O)=O`: the “%Inh” value was 1%.

A further experiment has as its system T2, MEK2.
T2 construct: gene MAP2K2
Conditions: concentration: 1 μM,replicates: in singlicate; n = 1.
With `CSc1nccc(-c2c(-c3ccc(F)cc3)ncn2CCCN2CCOCC2)n1.Cl` [SB-217146], the “%Inh” value worked out at 43%.

For the compound `NC(=O)c1ccc(-c2cc3ncnc(SCC(=O)O)c3s2)cc1`, the “%Inh” value amounted to 34%.

Take `COc1cccc(C2=C(Nc3cccc(Cl)c3)C(=O)NC2=O)c1` [SB-341556]: the “%Inh” value was 0%.

For the compound `Cn1ccc2ncnc(Oc3ccc(NC(=O)Nc4ccnc(C(F)(F)F)c4)c(Cl)c3)c21`, the “%Inh” value was determined as 15%.

As to `Cc1n[nH]c2cc(Nc3ccnc(Nc4cccc(CN5CCOCC5)c4)n3)ccc12` [GW682569], the “%Inh” value was found to be 0%.

As for `COC(=O)c1cccc(NC(=O)NC2CCN(c3ccnc(NCc4ccc(F)cc4)n3)CC2)c1` [GSK1379860], the “%Inh” value turned out to be 0%.

Take `CS(=O)c1ccc(-c2coc3ccc(-c4n[nH]c(=O)o4)cc23)cc1` (centres unmarked): the “%Inh” value amounted to 18%.

Take `Cc1cccc2c(-c3ccncc3)c(-c3ccc(F)cc3)nn12.Cl` [GW461487]: the “%Inh” value is 0%.

For the compound `FC(F)(F)c1cc(Br)cc(Nc2nccc(-c3cnn4ncccc34)n2)c1` [GW810578], the “%Inh” value is on record as 14%.

Consider `O=C1NCCc2[nH]c(-c3ccncc3)cc21`, for which the “%Inh” value amounted to 26%.

Consider `C[C@@H](Oc1cc(-n2cnc3cc(-c4ccncc4)ccc32)sc1C(N)=O)c1ccccc1Cl` [GSK479719], for which the “%Inh” value is 0%.

`NC(=O)Nc1sc(-c2ccc(F)cc2)cc1C(N)=O` [GW789449]: the “%Inh” value was determined as 40%.

Turning to `O=C(Nc1ccc(Oc2ccc3nc(NC(=O)C4CC4)cn3n2)c(F)c1)c1cccn(-c2ccccc2)c1=O`, the “%Inh” value was 25%.

With `Cc1ccc(CC(=O)N2CCc3cc(-c4cn(C)c5ncnc(N)c45)ccc32)cc1` [GSK2634758], the “%Inh” value turned out to be 0%.

In the case of `Cl.Nc1n[nH]c2cc(-c3ccccn3)ccc12` [GSK2189892], the “%Inh” value amounted to 0%.

For the compound `Cn1ccc2ncnc(Oc3ccc(NC(=O)Nc4cnn(C(C)(C)C)c4)c(Cl)c3)c21`, the “%Inh” value came out at 15%.

`Cn1ccc2ncnc(Oc3ccc(NC(=O)Nc4cncc(C(F)(F)F)c4)c(Cl)c3)c21`: the “%Inh” value turned out to be 0%.

Regarding `CCN1CCN(CCCC(=O)Nc2n[nH]c3nc(-c4ccc(O)cc4)c(Br)cc23)CC1` [SB-731579], the “%Inh” value is 0%.

On to `CC(C)c1nc(-c2cccc(NS(=O)(=O)c3ccccc3)c2)c(-c2ccnc(Nc3ccc4c(c3)CN(C)CC4)n2)s1` [GSK1649598], for which the “%Inh” value is reported as 77%.

On to `C[C@@H]1CNc2c(sc3ccc4nc(-c5ccncc5)ccc4c23)C(=O)N1`, for which the “%Inh” value worked out at 0%.

With `COc1cccc(OC)c1C(=O)Nc1cccc(-c2nn3ccccc3c2-c2ccnc(Nc3cccc(F)c3)n2)c1` [GSK361065], the “%Inh” value is on record as 41%.

With `Cc1cccc(-c2nc(Nc3ccncc3)c3sccc3n2)n1` [GW869641], the “%Inh” value is reported as 20%.

`c1ccc(Oc2ccc(Nc3ccnc4ccc(-c5ccccn5)cc34)cc2)cc1` [GW407034]: the “%Inh” value came to 66%.

`C[C@@H](Oc1cc(-n2cnc3cc(-c4cnn(C)c4)ccc32)sc1C(N)=O)c1ccccc1Cl` [GSK580432]: the “%Inh” value is listed as 0%.

As for `CS(=O)(=O)c1cccc(CNc2nc(Nc3ccc4c(c3)[C@@H]3C[C@@H]4CNC3=O)ncc2C(F)(F)F)c1`, the “%Inh” value was determined as 80%.

As for `COc1cccc(CNC(=O)NC2CCN(c3ccnc(Nc4cc(OC)c(OC)c(OC)c4)n3)C2)c1` (centres unmarked) [GSK1379765], the “%Inh” value is reported as 5%.

Turning to `Cc1nnc(-c2ccc3occ(-c4ccc(S(C)=O)cc4)c3n2)o1` (centres unmarked), the “%Inh” value came to 0%.

In the case of `COc1cc2ncn(-c3cc(OCC4CCCCC4)c(C(N)=O)s3)c2cc1OC` [GSK204559], the “%Inh” value came to 0%.

Take `CC(=O)Nc1nc2cnc(Nc3cc(NC(=O)c4cccc(CC(C)(C)C#N)c4)ccc3C)nc2s1`: the “%Inh” value is recorded as 6%.

Regarding `CN(c1ccc2c(c1)nc(NCc1ccc(F)cc1)n2C)c1ccnc(Nc2ccc(CS(C)(=O)=O)cc2)n1.Cl` [GW813244], the “%Inh” value is given as 37%.

On to `Cc1ccc(C(=O)Nc2ccc(Oc3ccc4nc(NC(=O)C5CC5)cn4c3)c(F)c2)c(=O)n1-c1ccccc1`, for which the “%Inh” value came out at 29%.

For `COc1cc2c(Nc3ccc(NC(=O)c4ccccc4)cc3)ncnc2cc1OCCCN1CCOCC1` [GSK301329], the “%Inh” value is recorded as 86%.

On to `N#Cc1cccc(C(=O)NC2CCN(c3ccnc(Nc4ccc(F)cc4)n3)C2)c1` (centres unmarked) [GSK1379708], for which the “%Inh” value was 0%.

As to `O=C(NOCC1CC1)c1cc(Br)c(F)c(F)c1Nc1ccc(I)cc1Cl`, the “%Inh” value is reported as 58%.

With `COc1cc2nccc(Nc3ccc(Oc4ccccc4)cc3)c2cc1OC.Cl` [GI261656], the “%Inh” value is recorded as 92.5%.

On to `O=C(Nc1cccc(C(F)(F)F)c1)c1cccc(Oc2ccc3nccn3n2)c1`, for which the “%Inh” value is given as 8%.

As to `CN(c1ccccc1CNc1nc(Nc2ccc3c(c2)CC(=O)N3)ncc1C(F)(F)F)S(C)(=O)=O`, the “%Inh” value came out at 0%.
